Measured values reported in PubChem BioAssay AID743279 (National Center for Advancing Translational Sciences (NCATS), 2014).
In all, about 360,000 compounds went through this assay and about 17,000 (4.7%) were called active. Not shown: some 5% with an inconclusive outcome. Cut-off read from the data, not from the text of the source: active = activity change below about -50%; inconclusive = mostly about -30% to -49%; inactive = weaker than that. The full list was thinned out, with actives kept by preference.

Test: qHTS for Inhibitors of Inflammasome Signaling: IL-1-beta AlphaLISA Primary Screen
Conditions: THP-1 LPS/ATP IL-1B secretion, 16 h; at 57.5 µM, stronger effect = lower value
In short: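 Secreted IL-1B measured by AlphaLISA bead assay after 16 h compound exposure of THP-1 cells; compounds (final up to 57.5 uM) added 1 h before LPS (250 ng/mL) and ATP (1.25 mM) stimulation; lower signal means less secretion.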
% is set by controls: 0 for no effect and ±100 for the full control effect.

Activity change, active:
CC1CCc2[nH]c3ccc(C(=O)N(C)CC(=O)Nc4cccc(F)c4)cc3c2C1 (stereo unspecified) -74.7%, C=CCC1(CC=C)CCCN1C(=O)c1cc(COc2ccc(-n3cncn3)cc2)on1 -59.7%, CCN(CC)S(=O)(=O)c1ccc(N2CCN(C)CC2)c(NC(=O)Nc2ccccc2F)c1 -72.3%, COc1cccc(CNc2nc(C(F)(F)F)nc3ccccc23)c1 -81.4%, Cc1ccc(-n2cc(CN(C)Cc3nccn3C)c(-c3cccc(C)c3)n2)cc1 -85.3%, COc1ccc(CCNC2=C(Cl)C(=O)N(Cc3ccccc3)C2=O)cc1OC -67.7%, CC(OC(=O)CNC(=O)c1ccc(Cl)c([N+](=O)[O-])c1)C(=O)NCc1ccco1 (stereo unspecified) -52.2%, CCN(C(=O)COC(=O)c1cc(NS(=O)(=O)c2ccc(Cl)c([N+](=O)[O-])c2)ccc1O)C1CCCCC1 -98.5%, CCOC(=O)c1nnn(CC(=O)Nc2cccc(F)c2)c1C(=O)OCC -64.5%, CC1(C)N=C(N)NC(Nc2ccc(Cl)cc2)=N1 -77.7%, Cc1ccccc1C(OCCN(C)C)C1CCCCC1 (stereo unspecified) -55.7%, COc1ccc(NC(=O)CN2C(=O)CSc3ccc(S(=O)(=O)N4CCC(C)CC4)cc32)cc1 -67.1%, O=C(CCC(=O)N1CCN(S(=O)(=O)c2ccc(Cl)cc2)CC1)NCc1cccc(C(F)(F)F)c1 -52.1%, OCC1(Cc2ccccc2C(F)(F)F)CCN(Cc2cccc3cnccc23)CC1 -72.4%, O=C(CN1CCCCCC1)Nc1ccc(S(=O)(=O)N2CCCCC2)cc1 -59.2%, CC(C)OCCCNc1ncnc2c1[nH]c1ccc(F)cc12 -71%, Cc1nc(N=C(N)N)nc2c(C)cccc12 -96%, CS/C(=C\[N+](=O)[O-])Nc1ccc(C)cc1 -131%

Activity change, inactive:
CCOC(=O)Cc1csc(NC(NC(=O)OCC)(C(F)(F)F)C(F)(F)F)n1 2.86%, Cc1cc(C)c(S(=O)(=O)NN=C2c3ccccc3[C@H]3Cc4csc[n+]4[C@@H]23)c(C)c1 -3.78%, O=C(COC(=O)c1ccncc1)Nc1ccc2c(c1)OCO2 7.7%, COc1ccc(OC)c(S(=O)(=O)n2c([N+](=O)[O-])cnc2C)c1 0.96%, CC1CCCC(NC(=O)COC(=O)c2ccccc2C(=O)N(C)C2CCCCC2)C1C (stereo unspecified) -16.9%, CCNC(=O)c1cc2c(c(-c3cccc(-c4cncnc4)c3)n1)[C@H](CCO)N(C(C)=O)C2 42.5%, CCCc1cc(=O)oc2c(C)c(OC(C)C(=O)NCC(O)c3ccccc3)ccc12 (stereo unspecified) -14.8%, CCOC(=O)[C@]12CCCC=C1N(Cc1ccc(Cl)cc1Cl)C(=O)[C@H](CC(=O)N1CCCCC1)C2 -12.7%, CCOc1ccccc1NC(=S)C(=C([O-])c1ccc2c(c1)OCCO2)[n+]1ccc(CC)cc1 3.49%, Cc1ccc(-c2cc(C(=O)NC3CCN(Cc4ccccc4)CC3)c3ccccc3n2)cc1 -4.22%, Cc1ccc2c(c1)C(c1ccccc1)N(C(=O)c1ccc(F)cc1)CC(=O)N2 (stereo unspecified) 22.3%, COC(=O)c1ccc2nc(C3CCCCC3)c(Cc3cccc(F)c3)n2c1 20.9%, O=C(CNC(=O)N1CC(=O)Nc2ccccc21)Nc1ccc(Br)cc1F 16.8%, CCCCn1c(N)c(N(CCC(C)C)C(=O)COC(=O)c2cccnc2OCC)c(=O)[nH]c1=O -17.5%, Cc1ccc(S(=O)(=O)/N=C2\C=C(NS(=O)(=O)c3ccc(C)cc3)C(=O)c3ccccc32)cc1 57.7%, Cc1ccc(CN(C)C[C@@H]2OCc3cnnn3CCCC(=O)N([C@@H](C)CO)C[C@H]2C)cc1 13.2%, O=C(O)CC1(CC(=O)Nc2cccc(C(F)(F)F)c2)CCCC1 16.7%, CCOc1ccc(S(=O)(=O)NCCC(=O)NCC2CCCO2)cc1 (stereo unspecified) 32.7%, C[C@H]1Cn2cnc(C(=O)N[C@@H](Cc3c[nH]c4ccccc34)C(=O)OC(C)(C)C)c2C(=O)N1 33.4%, COCCCNC(=O)CSc1nc2ccc(N3CCOCC3)cc2c(=O)n1CCc1ccccc1 -8.48%, C/C(=N\Nc1ccccc1)c1cccs1 40.5%, CCOC(=O)c1ccc(COC(=O)CCc2nc(-c3ccccc3)c(-c3ccccc3)o2)cc1 31.5%, Cc1ccc2nc(NC(=O)CSc3nc(=O)n(CCCN(C)C)c4c3CCC4)sc2c1 -21.5%, Cc1cc2[nH]ncc2cc1NC(=S)NC(=O)c1ccccc1 -1.02%, CCCCNC(=O)c1nc(C2CCN(S(=O)(=O)c3ccc(F)c(F)c3)CC2)oc1-c1cccc(C(F)(F)F)c1 11.8%, COc1cc(/C=N/N2CCN(c3ccccc3)CC2)ccc1OC(C)=O -4.61%, CNC(=O)C[C@H]1C(=O)N(c2ccc(OC)cc2)C[C@@H]1Cc1ccccc1 -12.1%, COC(=O)c1ccc(CNC(=O)Cn2cc(C)c(=O)[nH]c2=O)cc1 15.5%, C/C=C/C(=O)OCc1csc(CC(=O)Nc2ccccc2C)n1 13.6%, CC(=O)n1cc([C@H]2C=C(C(=O)N3CCOCC3)O[C@@H](OCc3ccc(CO)cc3)C2)c2ccccc21 -1.15%, COc1ccc(CC(NC(C)=O)C(=O)NC2CCN(C(=O)c3ccc(Cl)cc3)CC2)cc1 (stereo unspecified) 23.6%, Cc1nn(C)c(Cl)c1CN1CCC(n2nccc2NC(=O)C2CCCC2)CC1 22.9%, FC(F)(F)c1ccccc1Cc1c(-c2ccccc2)nc2c3ccccc3ccn12 14.3%, COc1cc(S(=O)(=O)Nc2ncn[nH]2)ccc1Cl 8.42%, CC(OC(=O)c1cccnc1Cl)C(=O)NC1CCCCC1 (stereo unspecified) -3.91%, Cn1cc(CN2CCC(C(O)CCc3ccccc3)CC2)c(-c2ccccc2F)n1 (stereo unspecified) -20.8%, CCOC(=O)N1CCN(CCC(=O)Nc2ccccc2)CC1 -4.73%, CN1OC[C@@H]2CN[C@H](c3ccc(-c4ccccc4)cc3)C[C@@H]21 -4.9%, O=C(NCC1CCCCC1)c1cc(S(=O)(=O)N2CCCCC2)ccc1N1CCOCC1 -0.256%, CCc1ccccc1OCC(=O)Nc1ccc2c(c1)OCCO2 -6.79%, Cc1ccc(C(=O)N2CCC(n3nccc3NC(=O)Nc3cccc(F)c3)CC2)cn1 8.12%, CC(/C=N/NC(=O)c1cc(-c2ccc3ccccc3c2)n[nH]1)=C\c1ccco1 -29.4%, CN(CC(=O)Nc1c(Cl)cccc1Cl)C(=O)CNC(=O)C1CCCCC1, CCN(CC)CCCN1C(=O)C(=O)/C(=C(/O)c2c(C)nc3ccccn23)C1c1ccc(C)o1 (stereo unspecified) -3.42%, CCOC(=O)c1c(C(C#N)C#N)cc(C)nc1C 17.2%, CC(CO)N1CCS(=O)(=O)CC1 (stereo unspecified) 19.8%, O=C1CSC(c2ccc(Cl)cc2)N1 (stereo unspecified) 0%, CCCCCCCN=C(C)c1ccccc1O 19.8%, CC[C@]12c3[nH]c4cc(CCC(=O)N(C)C)ccc4c3CCN1C(=O)[C@@H](CC(=O)NCCCN(C)C)C[C@@H]2C(=O)N1CCN(C(=O)c2ccco2)CC1 0%, O=C(O)c1ccccc1/C=N/Nc1ccc(S(=O)(=O)Nc2ccc(Cl)cc2)cc1[N+](=O)[O-] 12.8%, C/C(CC(=O)Nc1ccc(Cl)cc1)=N\NC(=O)C(=O)NCCO 11.5%, N#CCCC(C#N)(c1cccnc1)N1CCOCC1 (stereo unspecified) 2.31%, CCN1CCN(C(=O)C2CCN(S(=O)(=O)c3cc(Cl)ccc3Cl)CC2)CC1 24.2%, CCOC(=O)N1CCN(C(=O)C[C@@H]2C[C@@]3(C(=O)OC)CC(C)(C)CC=C3N(Cc3ccco3)C2=O)CC1 5.52%, CNC(=S)NNC(=O)c1oc2nc(-c3ccccc3)cc(-c3ccco3)c2c1N -18%, CCOC(=O)CSc1ccccn1 3.79%, COc1ccc(S(=O)(=O)N(C)C[C@H]2OCc3cnnn3CCCC(=O)N([C@H](C)CO)C[C@H]2C)cc1 -20%, CCCCc1nccn1CCn1ccnc1CCCC -1.41%, O=C(NCc1ccccc1)C1C(=O)N(Cc2ccccc2)C(=O)C1C1(O)CCCC1 (stereo unspecified) -0.107%, CCOc1ccc(C(=O)CCC(=O)Nc2ccncc2)cc1 2.33%, COc1ccc(C(=O)C(OP(=O)(OC)OC)c2ccccc2OC)cc1 (stereo unspecified) 0%, O=C1/C(=C/c2cccs2)CCc2ccccc21 -13.1%, CCOC(=O)C1CCCN(C(=O)/C=C/c2ccc(OC)cc2)C1 (stereo unspecified) -6.92%, O=C(O)c1ccc([N+](=O)[O-])cc1Sc1ccsc1 4.28%, C[C@@H]1CN([C@H](C)CO)C(=O)c2cc(Br)cnc2O[C@@H]1CN(C)Cc1cncnc1 -0.234%, O=C(NNc1cc(Cl)ccc1Cl)c1cccnc1Cl -6.39%, O=C(Oc1cccc(C(=S)N2CCOCC2)c1)c1cccc(Cl)c1 -5.21%, COc1ccc(S(=O)(=O)NC(=O)C2(C)CCN2C(=O)COc2ccc(Cl)cc2)cc1 (stereo unspecified) 21%, Cc1cc(C)n2c(NCc3ccccc3)c(CC(C)C)nc2n1 19.1%, COc1ncnc2c1ncn2CCCNCCN1CCOCC1 44.5%, CCCc1nc2oc3c(=O)[nH]cnc3c2c2c1COC(C)(C)C2 17.7%, NS(=O)(=O)c1ccc(CNC(=O)c2cnccn2)cc1 2.67%, CCC1C=C(c2ccccc2)C=CN=C1N(CC)CC (stereo unspecified) -9.78%
